Test results reported in PubChem BioAssay (NCI).
Compounds without any hit were thinned out: in the full panel of roughly 83,000, 20% have a hit.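 A percent growth of 40 corresponds to 60% growth inhibition; 0 means no net growth; -100 means all cells died. Active threshold: below 10.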 Active and inactive are the calls of the source.

Legend:
Assay in all cases: NCI-60 one-dose screen, 48 h (100 = growth as untreated, 0 = no growth, -100 = all killed)
Conditions in all cases: 10 µM unless noted
[1] = system: DU-145 prostate
[2] = system: K-562 leukemia
[3] = system: MALME-3M melanoma
[4] = system: MDA-MB-231 breast
[5] = system: RXF 393 renal
[6] = system: SF-268 CNS
[7] = system: SF-295 CNS
[8] = system: SF-539 CNS
[9] = system: UACC-257 melanoma
[10] = system: M14 melanoma
[11] = system: HCT-15 colon
[12] = system: HT29 colon
[13] = system: SNB-75 CNS
[14] = system: SNB-19 CNS
[15] = system: U251 CNS
[16] = system: PC-3 prostate
[17] = system: SK-MEL-5 melanoma
[18] = system: UACC-62 melanoma
[19] = system: LOX IMVI melanoma
[20] = system: SK-MEL-28 melanoma

Measured: growth

O=C(N/N=C/c1ccncc1)c1ccc(C(F)(F)F)nc1Nc1cccc(C(F)(F)F)c1
inactive: [1] 40.6% | [2] 13.9% | [4] 21.1% | [6] 23.4% | [8] 26.1% | [9] 21.9% | [10] 25.4% | [11] 13.1% | [12] 23.1% | [13] 46.7% | [14] 36% | [16] 20.5% | [17] 10% | [18] 15.1% | [19] 20.5% | [20] 44.9%
active: [3] 4.45% | [5] -8.63% | [7] -24.1% | [15] 8.49%

Cc1cc(C(=O)c2ccccc2)c(C)c2c1[nH]c1ccc(Cl)cc12
active: [1] 1.86% | [7] 6.92% | [8] -14.9% | [11] 7.78% | [12] 5.31% | [13] -10.1% | [17] 2.39%
inactive: [2] 11.9% | [3] 33.7% | [4] 30.6% | [5] 18.9% | [6] 22.8% | [9] 66.1% | [10] 19.6% | [14] 52.3% | [15] 20.8% | [16] 23.8% | [18] 54.9% | [19] 10.2% | [20] 59.1%

O=C1NC(=Nc2ccc(Cl)cc2)S/C1=C\c1cn(-c2ccccc2)nc1-c1ccccc1
inactive: [1] 89% | [2] 92.1% | [3] 83.8% | [4] 88.4% | [5] 97% | [6] 84.5% | [7] 94.5% | [8] 81% | [9] 91.6% | [10] 97.1% | [11] 76% | [12] 77.5% | [13] 65.8% | [14] 90.2% | [15] 18.4% | [16] 56.5% | [17] 94.9% | [18] 87.1% | [19] 90.5% | [20] 97.8%

COc1ccc(-c2cc(-c3ccc(Nc4nc(Nc5ccc(Cl)cc5)nc(Nc5ccc(Cl)cc5)n4)cc3)nc(N)c2C#N)cc1
active: [3] -70.3% | [4] -30.7% | [5] -32.5% | [8] -48.7% | [9] -13.2% | [12] 2.33% | [13] -74.1% | [16] 4.49% | [17] -67.5% | [19] -75.1% | [20] -47.5%
inactive: [1] 37.7% | [2] 30.1% | [6] 59% | [7] 415% | [10] 24.9% | [11] 10.6% | [14] 105% | [15] 10.9% | [18] 42.4%

COc1cc(OC)cc(C2CC(=O)Nc3c2c(C)nn3-c2nc3ccccc3[nH]2)c1 (stereo not given)
active: [2] 9.41% | [5] -0.824% | [7] -62.9% | [13] -3.14% | [17] -62% | [18] -19.2% | [19] 1.34%
inactive: [1] 53.3% | [3] 38.3% | [4] 16.5% | [6] 29.3% | [8] 18.4% | [9] 23.9% | [10] 11.8% | [11] 37.2% | [12] 23.5% | [14] 21.9% | [15] 16.8% | [16] 26.4% | [20] 38.1%

CC1(C)CC(=O)CC2(C1)N=C(N)Nc1nc3ccccc3n12 (stereo not given)
inactive: [1] 115% | [2] 103% | [3] 104% | [4] 96.5% | [5] 104% | [6] 107% | [7] 108% | [8] 105% | [9] 106% | [10] 110% | [11] 98.2% | [12] 91.6% | [13] 82.3% | [14] 99.2% | [15] 104% | [16] 95.7% | [17] 97.4% | [18] 95.9% | [19] 94.9% | [20] 101%

C=CCOC1=CC(=O)c2ccccc2C1=O
active: [19] 3.82%
inactive: [1] 59.9% | [2] 26.8% | [3] 69% | [4] 77.3% | [5] 111% | [6] 82% | [7] 98.1% | [8] 116% | [9] 55.8% | [10] 79.5% | [11] 94.9% | [12] 80.5% | [13] 48% | [14] 104% | [15] 86.7% | [16] 85.9% | [17] 27.3% | [18] 57% | [20] 87%

C[C@@]1(CCC#N)[C@H]2CC[C@@H]3[C@H]4[C@H](C(=O)/C=C/c5cccnc5)CC[C@]4(C#N)CC[C@@]3(C)[C@]2(C)CC[C@H]1C(=O)/C=C/c1cccnc1
inactive: [1] 81.5% | [2] 23.2% | [3] 109% | [4] 93.4% | [5] 69.7% | [6] 61.7% | [7] 100% | [8] 83.7% | [9] 67.5% | [10] 74.7% | [11] 31.5% | [12] 24.1% | [13] 72.7% | [14] 86.9% | [15] 64.1% | [16] 65% | [17] 77.3% | [18] 52.4% | [19] 17.5% | [20] 97.3%

C[C@]12CC[C@@H]3c4cc(OC(F)F)c(O)cc4CC[C@H]3[C@@H]1CC[C@@H]2OS(N)(=O)=O
inactive: [2] 14.1% | [3] 27.1% | [4] 50.9% | [5] 19.1% | [6] 58.3% | [7] 12.8% | [9] 71.8% | [10] 17.6% | [11] 26.6% | [12] 19.5% | [14] 51% | [15] 30% | [16] 26.7% | [18] 48% | [19] 40.4% | [20] 57.4%
active: [1] 9.56% | [8] 5.62% | [13] -8.09% | [17] 0.18%

NC(=S)N/N=C/Cc1ccccc1
inactive: [1] 110% | [2] 88.4% | [3] 119% | [4] 101% | [5] 103% | [6] 105% | [7] 97.7% | [8] 109% | [9] 59.7% | [10] 104% | [11] 87.4% | [12] 94.7% | [13] 110% | [14] 104% | [15] 98.4% | [16] 91.4% | [17] 107% | [18] 108% | [19] 73% | [20] 109%

CCN(CC)CCn1nc2c3c(cccc3c1=O)-c1ccccc1-2
active: [3] -9.04% | [7] 7.02% | [9] 2.85% | [15] 6.95% | [17] -20% | [18] 5.94% | [19] -3.44%
inactive: [1] 20.9% | [2] 13.8% | [4] 37.7% | [5] 24.2% | [6] 45.9% | [8] 30.7% | [10] 28.4% | [11] 17.1% | [12] 15.6% | [13] 50.9% | [14] 26% | [16] 26.6% | [20] 37.1%

COc1cc(-c2nc(N3CCN(C)CC3)c3ccccc3n2)cc(OC)c1OC
inactive: [1] 82.4% | [2] 44.8% | [3] 63.8% | [4] 61.2% | [5] 51.4% | [6] 56.8% | [7] 28.6% | [8] 39.3% | [9] 58.2% | [10] 42% | [11] 56.9% | [12] 49.5% | [13] 15.7% | [14] 85.2% | [15] 60.2% | [16] 52.8% | [17] 47% | [18] 18.2% | [19] 44.3% | [20] 59.5%

COc1ccc2c(c1)O/C(=C\c1cccc(OCC(=O)Nc3nc(C)c(C)s3)c1)C2=O
active: [1] -96.2% | [2] -41.3% | [3] -54% | [5] -66.3% | [6] -55.4% | [7] -80.2% | [8] -78.9% | [10] -15.1% | [12] -29.9% | [13] -63.1% | [15] -64.5% | [16] -38.7% | [19] -68%
inactive: [4] 21.2% | [9] 88.5% | [11] 94.1% | [14] 88.5% | [17] 111% | [18] 81.7% | [20] 84.8%

COc1cc(/C=C/C(=O)c2c(C)nc3ccccc3c2C)ccc1OCCCN1CCN(C(=O)c2ccco2)CC1
inactive: [1] 91.4% | [2] 59.7% | [3] 68.3% | [4] 75.3% | [5] 74% | [6] 87.4% | [7] 78.3% | [8] 93.3% | [9] 62.4% | [10] 94.4% | [11] 76.2% | [14] 99% | [15] 77.9% | [16] 88.3% | [17] 33.5% | [18] 65.9% | [19] 81.9%
active: [12] 6.55% | [13] -70.5% | [20] -29%
